{
  "source": "PubChem BioAssay AID504332",
  "about": "(National Center for Advancing Translational Sciences (NCATS), 2011)",
  "note": "Hit rate of the full screen: of about 350,000 compounds, about 31,000 (8.9%) were called active. Not shown: some 15% with an inconclusive outcome. Calls follow the shape of the dose curve; as a rule, active = well fitted inhibition curve with a large enough effect; inconclusive = small, poorly fitted or top-dose-only effect; inactive = no such curve, though single readings can be large or run the other way. Shown is part of a subset that was picked to be rich in actives. % is scaled to controls: 0 for no effect and ±100 for the full control effect; potency is read from the fitted curve at half-maximal effect.",
  "data": [
    {"biological_target": "Histone-lysine N-methyltransferase EHMT2 (Homo sapiens) (UniProt Q96KQ7)", "sequence (Q96KQ7 913-1193 limits assumed)": "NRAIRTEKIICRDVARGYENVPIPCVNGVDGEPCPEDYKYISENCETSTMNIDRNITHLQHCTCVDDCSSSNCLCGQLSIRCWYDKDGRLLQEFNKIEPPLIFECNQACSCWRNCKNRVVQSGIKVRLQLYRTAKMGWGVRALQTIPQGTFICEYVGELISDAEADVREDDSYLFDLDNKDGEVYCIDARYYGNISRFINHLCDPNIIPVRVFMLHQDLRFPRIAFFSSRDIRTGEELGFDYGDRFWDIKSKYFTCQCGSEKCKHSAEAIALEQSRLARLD", "assay": "qHTS Assay for Inhibitors of Histone Lysine Methyltransferase G9a; also: nearly all actives have a fitted effect of over 75% in size", "settings": "G9a H3K9 monomethylation, AlphaScreen, 2 h; series mostly up to 59 µM; activity, negative = inhibition: at the top concentration", "in_short": "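Compounds were preincubated with 20 nM G9a for 15 min, after which biotinylated H3K9 peptide (500 nM) and SAM (20 uM) started a 2 h room-temperature reaction. Monomethylated product was quantified by antibody-based AlphaScreen chemiluminescence.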", "values": [
      {"smiles": "Cc1ccc(/C=C2/SC(=S)N(CCC(=O)NCCCN3CCOCC3)C2=O)cc1", "activity, negative = inhibition": "14.4% [at 102 µM] (inactive)"},
      {"smiles": "O=C(NCc1cn2ccsc2n1)Nc1ccc(Cl)cc1", "activity, negative = inhibition": "6.52% (inactive)"},
      {"smiles": "CCOc1ccc(C(=O)NCC(=O)N2CCN(c3ccc(C(F)(F)F)cn3)CC2)cc1", "activity, negative = inhibition": "13.9% (inactive)"},
      {"smiles": "CCOC(=O)CSc1nnc(NC(=O)C2CC(=O)N(c3ccc(F)cc3)C2)s1", "note": "(stereo not given)", "Potency": "63.1 µM (active)"},
      {"smiles": "Cc1cccc(N2CCN(C3=C(c4ccccc4)C(=O)c4ccccc43)CC2)c1C", "Potency": "3.55 µM (active)"},
      {"smiles": "Cc1c(-c2nc(-c3ccc4c(c3)OCO4)no2)nnn1-c1ccc(Br)cc1F", "activity, negative = inhibition": "6.85% (inactive)"},
      {"smiles": "C=CCOc1cccc(CNn2cn[nH]c2=S)c1", "activity, negative = inhibition": "24.4% [at 0.0925 µM] (inactive)"},
      {"smiles": "Cc1ccc(NC(=O)Cc2nc(COC(=O)C(C)NS(=O)(=O)c3ccc(C)cc3)cs2)cc1", "note": "(stereo not given)", "activity, negative = inhibition": "-6.75% [at 12.7 µM] (inactive)"},
      {"smiles": "CCOc1ccc(/C=N\\NC(=O)c2c(C)nc3cc(C)ccn23)cc1", "activity, negative = inhibition": "18% [at 0.501 µM] (inactive)"},
      {"smiles": "COC(=O)c1cccc(NC(=O)CSc2nc(C)cc(=O)[nH]2)c1", "activity, negative = inhibition": "-39.9% (inactive)"},
      {"smiles": "Cc1nnc(NCc2ccccc2)c2c1nnn2Cc1ccc(F)cc1", "activity, negative = inhibition": "1.55% (inactive)"},
      {"smiles": "Cc1ccc(-n2c(CNc3ccc(F)cc3)nnc2SCC(=O)N2CCOCC2)cc1", "activity, negative = inhibition": "-3.9% (inactive)"},
      {"smiles": "Cc1cc(C)c(S(=O)(=O)N2CCC(C(=O)OCc3c(C)noc3C)CC2)c(C)c1", "activity, negative = inhibition": "5.16% (inactive)"},
      {"smiles": "CCc1ccc(N(CC(=O)NCc2cccnc2)S(=O)(=O)c2ccccc2)cc1", "activity, negative = inhibition": "11% [at 102 µM] (inactive)"},
      {"smiles": "Cc1cc(=O)n(C)c(=O)n1CCCNc1ccccc1", "Potency": "15.8 µM (active)"},
      {"smiles": "Cc1ccc(Nc2ccccc2N)cc1", "activity, negative = inhibition": "-112% (inactive)"},
      {"smiles": "COc1ccc(NC(=O)CN(C)C(=O)c2ccc(NC3CC3)c([N+](=O)[O-])c2)cc1", "activity, negative = inhibition": "-3.73% [at 2.33 µM] (inactive)"},
      {"smiles": "Cc1nn(C)c(Oc2ccccc2)c1[N+](=O)[O-]", "activity, negative = inhibition": "-3.5% (inactive)"},
      {"smiles": "Cc1ccc(CNC(=O)CCS(=O)(=O)c2ccc3c(c2)CC(C)N3C(=O)C2CC2)o1", "note": "(stereo not given)", "activity, negative = inhibition": "17.4% [at 0.0925 µM] (inactive)"},
      {"smiles": "COc1ccc2sc(-c3ccc(N(C)C)cc3)c(C#CCO)c2c1", "activity, negative = inhibition": "8.02% [at 0.501 µM] (inactive)"},
      {"smiles": "CCN1C(=O)[C@H]2[C@@H](c3ccc(-c4ccc(F)cc4)cc3)N[C@@](Cc3ccccc3)(C(=O)OC)[C@H]2C1=O", "activity, negative = inhibition": "15.2% [at 2.33 µM] (inactive)"},
      {"smiles": "O=C(NCc1ccc(Cl)cc1)c1cc2c(nc3sccn32)s1", "Potency": "35.5 µM (active)"},
      {"smiles": "CCOCCCn1c(SCC(=O)Nc2ccc(CC)cc2)nc2ccccc2c1=O", "activity, negative = inhibition": "12.2% (inactive)"},
      {"smiles": "CCSc1nnc2c(n1)OC(c1ccc(OCC(=O)O)cc1)Nc1ccccc1-2", "note": "(stereo not given)", "activity, negative = inhibition": "-45.6% (inactive)"},
      {"smiles": "Cc1cccc(N2C(=O)SC(SC(=Nc3ccccc3)Nc3ccccc3)C2=O)c1", "note": "(stereo not given)", "Potency": "3.55 µM (active)"},
      {"smiles": "COc1ccc(-c2nc3c(c(SCC(=O)Nc4ccc(C(=O)O)cc4)n2)Cc2ccccc2O3)cc1", "Potency": "11.2 µM (active)"},
      {"smiles": "CCCCCn1c(CCNC(=O)c2ccc(F)cc2)nc2ccccc21", "activity, negative = inhibition": "5.58% (inactive)"},
      {"smiles": "O=C(CNc1cccc(S(=O)(=O)N2CCCCC2)c1)Nc1ccccc1F", "activity, negative = inhibition": "14.7% [at 12.7 µM] (inactive)"},
      {"smiles": "CC(C)(CCl)C(=O)Nc1ccc(Sc2ccc(F)cc2)cc1", "activity, negative = inhibition": "-58.2% [at 2.33 µM] (inactive)"},
      {"smiles": "Cc1ccc(CN2C(=O)N/C(=C/c3cc(C)n(-c4ccccn4)c3C)C2=O)cc1", "activity, negative = inhibition": "-0.497% (inactive)"},
      {"smiles": "CC(NC(=O)Nc1ccc2c(c1)OCO2)c1ccncc1", "note": "(stereo not given)", "Potency": "50.1 µM (active)"},
      {"smiles": "CC12CCC(=O)N1C(C(=O)NCCN1C(=O)S/C(=C\\c3ccccc3F)C1=O)CS2", "note": "(stereo not given)", "activity, negative = inhibition": "-5.94% [at 12.7 µM] (inactive)"},
      {"smiles": "CCOc1ccc(CNC(=O)c2ccc(CS(=O)c3ccccc3)o2)cc1", "note": "(stereo not given)", "activity, negative = inhibition": "-27.7% (inactive)"},
      {"smiles": "Cc1ccc2sc(NNC(=O)c3ccc4c(c3)OCCO4)nc2c1C", "Potency": "10 µM (active)"},
      {"smiles": "CC(C)c1ccc(NC(=O)C2CCN(c3nc(-c4ccc(C(C)C)cc4)no3)CC2)cc1", "activity, negative = inhibition": "50.8% (inactive)"},
      {"smiles": "O=C(COC(=O)CNS(=O)(=O)c1ccc(F)c(F)c1F)NC1CCCC1", "activity, negative = inhibition": "-25.7% [at 102 µM] (inactive)"},
      {"smiles": "O=C(/C=C/Nc1ccc(S(=O)(=O)Nc2cnc3ccccc3n2)cc1)c1cccnc1", "Potency": "70.8 µM (active)"},
      {"smiles": "Cc1ccc(S(=O)(=O)NCC(=O)OCC(=O)N2CCc3ccccc32)cc1", "activity, negative = inhibition": "-4.28% (inactive)"},
      {"smiles": "Cc1ccc(C(=O)CSc2nc(-c3ccccc3)nc3c2CCCC3)c(C)c1", "activity, negative = inhibition": "19.5% (inactive)"},
      {"smiles": "CC(Sc1ncnc2c1cnn2-c1ccccc1)C(=O)Nc1ccc(N2CCOCC2)cc1", "note": "(stereo not given)", "activity, negative = inhibition": "9% [at 0.501 µM] (inactive)"},
      {"smiles": "CC(Oc1ccc(F)cc1)C(=O)Nc1cc(S(=O)(=O)N2CCOCC2)ccc1N1CCN(C)CC1", "note": "(stereo not given)", "Potency": "11.2 µM (active)"},
      {"smiles": "COc1cc(C(=O)N/C(=C\\c2cn(C)c3ccccc23)C(=O)N2CCOCC2)cc(OC)c1OC", "activity, negative = inhibition": "-9.22% [at 102 µM] (inactive)"},
      {"smiles": "COc1ccc(CNC(=O)c2ccc3c(c2)nc2n3CCOC2)c(OC)c1", "activity, negative = inhibition": "1.96% (inactive)"},
      {"smiles": "O=C(C1CCCO1)N1CCC(c2nc3ccccc3[nH]2)CC1", "note": "(stereo not given)", "activity, negative = inhibition": "-28.9% [at 12.7 µM] (inactive)"},
      {"smiles": "COc1cc(OC)c(NC(=O)c2cnc(N3CCCC3)nc2C)cc1Cl", "activity, negative = inhibition": "-4.36% [at 12.7 µM] (inactive)"},
      {"smiles": "Cc1ccc(Cl)cc1NC(=O)CN1CCN(S(=O)(=O)N2CCOCC2)CC1", "activity, negative = inhibition": "1.26% [at 102 µM] (inactive)"},
      {"smiles": "COc1ccc(C(CNC(=O)c2ccc(S(=O)(=O)Nc3ccccc3C)cc2)N2CCOCC2)cc1", "note": "(stereo not given)", "activity, negative = inhibition": "19% [at 2.33 µM] (inactive)"},
      {"smiles": "O=Cc1c(Nc2ccccc2Cl)nc2ccccn2c1=O", "activity, negative = inhibition": "5.69% [at 0.501 µM] (inactive)"},
      {"smiles": "COc1ccccc1-c1cc2nc(C)c(CCC(=O)NC3CCCCC3)c(C)n2n1", "activity, negative = inhibition": "1.59% (inactive)"},
      {"smiles": "CCOC(=O)N1CCN(C(c2cccnc2)c2ccc3cccnc3c2O)CC1", "note": "(stereo not given)", "Potency": "0.316 µM (active)"},
      {"smiles": "Clc1cccc(N=C2NN=C(c3ccc4c(c3)OCCO4)CS2)c1", "Potency": "14.1 µM (active)"},
      {"smiles": "Cc1ccc(NC(=O)CN2c3ccccc3S(=O)(=O)c3ccccc32)cc1F", "activity, negative = inhibition": "-5.79% (inactive)"},
      {"smiles": "COc1ccc(NC(=O)CN(C)C(=O)c2ccc(COc3ccccc3)o2)cc1", "activity, negative = inhibition": "8.51% [at 102 µM] (inactive)"},
      {"smiles": "CCn1cc(CN2CCN(CC(C)(C)C)C(CCO)C2)c2ccccc21", "note": "(stereo not given)", "Potency": "50.1 µM (active)"},
      {"smiles": "O=C(NCC(=O)N1CCCCCCC1)c1ccccc1Cl", "activity, negative = inhibition": "8.52% [at 12.7 µM] (inactive)"},
      {"smiles": "COc1ccccc1-c1nn(Cc2ccccc2)cc1C(=O)N1CCN(c2ncccn2)CC1", "activity, negative = inhibition": "21.8% [at 12.7 µM] (inactive)"},
      {"smiles": "COC(=O)c1ccc(NC(=O)c2cnn(-c3ccc(Cl)cc3)c2C2CCN(C(=O)OC(C)(C)C)CC2)cc1", "activity, negative = inhibition": "-29.6% (inactive)"},
      {"smiles": "Cc1cccc2cc(CN(Cc3cccs3)C(=S)NCc3ccco3)c(=O)[nH]c12", "activity, negative = inhibition": "-9.03% (inactive)"},
      {"smiles": "CCOc1ccccc1C(=O)NC1(C(F)(F)F)C(=O)Nc2c1c(=O)[nH]c(=O)n2-c1ccc(F)cc1", "note": "(stereo not given)", "activity, negative = inhibition": "-0.0457% (inactive)"},
      {"smiles": "CC(C)C[C@H](NC(=O)C1CC(=O)N(c2ccc3c(c2)OCCO3)C1)C(=O)NC1CCCC1", "note": "(stereo not given in full)", "activity, negative = inhibition": "19% [at 102 µM] (inactive)"},
      {"smiles": "CCOC(=O)N1CCN(C(=O)COc2ccc3oc4c(c3c2)CCCC4)CC1", "activity, negative = inhibition": "14.4% [at 2.33 µM] (inactive)"},
      {"smiles": "O=C(Nc1ccc(F)cc1F)c1cnn(-c2ccc(F)cc2)c1-n1cccc1", "activity, negative = inhibition": "-3.52% (inactive)"},
      {"smiles": "NC(=NC(=O)c1ccccc1)N1CCOCC1", "activity, negative = inhibition": "3.07% (inactive)"},
      {"smiles": "COc1cc(OC)cc(-c2c(-c3cccs3)c3cc(-c4ccc(OC)cc4F)ccc3n2C)c1", "activity, negative = inhibition": "2.09% [at 0.501 µM] (inactive)"},
      {"smiles": "O=C1[C@H]2[C@@H](c3ccc(Cl)cc3)N3C(=O)N(c4cccc(F)c4)C(=O)[C@@]3(Cc3ccccc3)[C@H]2C(=O)N1C1CCCCC1", "activity, negative = inhibition": "-8.78% [at 2.33 µM] (inactive)"}
    ]}
  ]
}
